# Assay results as given in PubChem BioAssay.
# Calls of active or inactive are those of the source. Unless noted, the rule behind the calls is not given here.
# Columns and labels:
# [1] = resazurin metabolic signal in HepG2 cells – cell-based, resazurin fluorescence, 24 h, PK04 Diversity Set, profiling panel (AID 1172); settings: HepG2 viability, higher = more signal
# [2] = budding yeast growth changes without added modifier – OD600, strain BY4716, 24 h, basal condition, primary screen (AID 1173); settings: S. cerevisiae BY4716 growth, OD600, 24 h; higher = more signal, called active from +8 up or from −8 down
# [3] = viability profiling in MM1S myeloma cells – cell-based, resazurin fluorescence, basal, 24 h, PK04 Diversity Set, profiling panel (AID 1174); settings: higher = more signal, called active from +8 up or from −8 down;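 note: MM1S multiple myeloma cell line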
# [4] = target: Dihydroorotate dehydrogenase (quinone), mitochondrial (Plasmodium falciparum (isolate 3D7)) (UniProt Q08210); assay: inhibition of P. falciparum DHODH – biochemical, C-terminal His tag, absorbance 600 nm, primary screen (AID 1175); settings: PfDHODH enzyme, DCIP absorbance 600 nm; higher = more signal, called active from +8 up or from −8 down;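 note: recombinant parasite enzyme with a five histidine tag at its C terminus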
# [5] = inhibition of PAO1 biofilm formation – strain PAO1, LB-PBS medium, absorbance 600 nm, primary screen (AID 1176); settings: P. aeruginosa PAO1 growth/biofilm, A600, 12 h; higher = more signal
# [6] = growth modulation of vineyard yeast isolate – strain RM11-1a, OD600, basal, 24 h, primary screen (AID 1177);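 note: cultures grown under basal conditions with no added stressor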; settings: S. cerevisiae RM11-1a growth, OD600, 24 h; higher = more signal, called active from +8 up or from −8 down
# [7] = growth of efflux-deficient E. coli DRC39 – strain DRC39, OD650, 24 h, E. coli filamentation inducers, primary screen (AID 1178);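 note: growth measured as culture turbidity by optical density at 650 nm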; settings: E. coli DRC39 acrAB, higher = more signal, called active from +8 up or from −8 down
# [8] = growth of efflux-deficient E. coli DRC39 – strain DRC39, OD650, 48 h, E. coli filamentation inducers, primary screen (AID 1179);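 note: screen aims at cell division blockers that make cells filament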; settings: E. coli DRC39 delta-acrAB growth, higher = more signal, called active from +8 up or from −8 down
# [9] = viability profiling in RPMI8226 myeloma cells – cell-based, resazurin fluorescence, basal, 24 h, PK04 Diversity Set, profiling panel (AID 1180); settings: higher = more signal;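 note: RPMI8826 multiple myeloma cell line at 5000 cells per well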
# [10] = target: E3 ubiquitin-protein ligase XIAP (Homo sapiens) (UniProt P98170); assay: small molecules binding XIAP protein – biophysical, small-molecule microarray, fluorescence 635 nm, primary screen (AID 1181); settings: higher = more signal;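 note: score merges 667 nm emission and signal to noise over triplicate slides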
# [11] = system: XIP peptide (Xip251-270) binding; assay: XIP fragment 251-270 binding compounds – biochemical, small-molecule microarray, fluorescence 635/667 nm, 0.1 µg/mL protein, primary screen (AID 1182); settings: fluorescent protein binding, 635 nm, higher = more signal, called active from +8 up or from −8 down
# XIP peptide (Xip251-270) = assay: compounds binding XIP fragment 251-270 – biochemical, small-molecule microarray, fluorescence 635/667 nm, 0.5 µg/mL protein, primary screen (AID 1183); settings: fluorescence 635 nm, higher = more signal
# [12] = blood-stage malaria parasite viability loss – strain 3D7, DAPI fluorescence, 100 nL, primary screen (AID 1184);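 note: parasites grown inside human red blood cells in medium with human serum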; settings: P. falciparum 3D7 growth, 3 d, higher = more signal
# [13] = target: Homeobox protein Hox-A13 (Mus musculus) (UniProt Q62424); assay: disruptors of Hoxa13 oligonucleotide interaction – biochemical, fluorescence polarization, labeled oligonucleotide, primary screen (AID 1185); settings: Hoxa13:DNA binding, 15 min, higher = more signal, called active from +8 up or from −8 down
# Homeobox protein Hox-A13 (Mus musculus), sequence (Q62424 whole entry, looked up): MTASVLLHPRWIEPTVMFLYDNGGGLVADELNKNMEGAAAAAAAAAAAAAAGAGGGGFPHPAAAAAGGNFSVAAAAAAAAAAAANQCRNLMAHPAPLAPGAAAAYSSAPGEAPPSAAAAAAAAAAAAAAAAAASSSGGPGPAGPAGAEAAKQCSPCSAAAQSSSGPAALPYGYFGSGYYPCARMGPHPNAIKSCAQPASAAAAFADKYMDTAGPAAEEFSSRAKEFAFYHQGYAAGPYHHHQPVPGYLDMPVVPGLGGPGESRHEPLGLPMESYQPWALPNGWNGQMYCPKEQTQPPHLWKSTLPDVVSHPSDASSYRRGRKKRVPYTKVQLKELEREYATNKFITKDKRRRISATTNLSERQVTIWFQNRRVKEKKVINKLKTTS
# E3 ubiquitin-protein ligase XIAP (Homo sapiens), sequence (P98170 whole entry, looked up, the tested form may be a part): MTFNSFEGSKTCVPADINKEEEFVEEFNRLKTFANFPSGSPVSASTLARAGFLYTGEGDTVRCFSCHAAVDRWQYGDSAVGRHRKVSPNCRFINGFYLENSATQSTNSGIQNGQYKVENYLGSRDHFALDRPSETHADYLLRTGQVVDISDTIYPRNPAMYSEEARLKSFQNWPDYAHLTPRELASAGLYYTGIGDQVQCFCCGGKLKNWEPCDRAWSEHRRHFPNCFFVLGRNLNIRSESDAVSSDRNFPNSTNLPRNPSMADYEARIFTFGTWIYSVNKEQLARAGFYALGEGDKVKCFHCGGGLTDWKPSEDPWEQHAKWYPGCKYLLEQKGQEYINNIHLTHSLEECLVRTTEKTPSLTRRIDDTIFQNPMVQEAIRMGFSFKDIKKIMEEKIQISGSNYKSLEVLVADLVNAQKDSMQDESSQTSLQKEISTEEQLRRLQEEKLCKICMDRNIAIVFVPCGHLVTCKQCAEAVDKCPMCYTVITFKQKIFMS
# Dihydroorotate dehydrogenase (quinone), mitochondrial (Plasmodium falciparum (isolate 3D7)), sequence (Q08210 whole entry, looked up): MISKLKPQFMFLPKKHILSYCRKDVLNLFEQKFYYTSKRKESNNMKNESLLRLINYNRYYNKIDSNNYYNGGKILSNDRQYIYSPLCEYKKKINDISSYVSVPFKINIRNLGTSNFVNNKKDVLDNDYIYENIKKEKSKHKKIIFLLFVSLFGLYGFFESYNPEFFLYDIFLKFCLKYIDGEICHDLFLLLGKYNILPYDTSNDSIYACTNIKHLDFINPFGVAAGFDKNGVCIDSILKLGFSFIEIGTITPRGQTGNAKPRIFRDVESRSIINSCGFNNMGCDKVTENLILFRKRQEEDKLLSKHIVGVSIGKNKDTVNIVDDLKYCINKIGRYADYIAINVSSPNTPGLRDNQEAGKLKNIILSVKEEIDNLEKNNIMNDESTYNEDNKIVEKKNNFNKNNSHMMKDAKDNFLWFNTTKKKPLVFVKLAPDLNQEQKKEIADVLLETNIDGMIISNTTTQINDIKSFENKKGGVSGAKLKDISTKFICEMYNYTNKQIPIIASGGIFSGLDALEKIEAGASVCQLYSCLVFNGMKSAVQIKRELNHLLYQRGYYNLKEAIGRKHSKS
SMILES,z-score [1],z-score [2],z-score [3],composite z-score [4],z-score [5],z-score [6],z-score [7],z-score [8],z-score [9],composite z-score [10],composite z-score [11],composite z-score (XIP peptide (Xip251-270)),z-score [12],z-score [13]
O=C1CCCC=C1C(CCc1ccccc1)OC(=O)c1ccc(Br)cc1 (stereo not given),-0.0575,-0.744 (inactive),-0.688 (inactive),-1.19 (inactive),1.18 (inactive),-0.0079 (inactive),-0.147 (inactive),-0.247 (inactive),0.504,0.289,0.622 (inactive),-0.198,-0.108,-1.88 (inactive)
CO[C@H]1COC(=O)CC=C[C@@H](C)[C@H](OC)COC(=O)CCC[C@@H]1C,0.855,-0.966 (inactive),0.818 (inactive),-0.526 (inactive),-0.172 (inactive),-1.45 (inactive),0.153 (inactive),0.039 (inactive),0.518,0.523,-0.283 (inactive),-0.15,0.0095,-0.51 (inactive)
CC(C)CON=C1C[C@@H](O)[C@@H](O)[C@@H]2[C@@H]3C(=O)N(c4ccc(F)cc4F)C(=O)[C@@H]3CC[C@H]12,0.806,-0.406 (inactive),0.686 (inactive),-0.223 (inactive),0.246 (inactive),-0.554 (inactive),0.404 (inactive),-0.382 (inactive),0.17,-0.138,0.0163 (inactive),0.37,0.0017,-0.224 (inactive)
CCCCC#C[C@@H]1C=C[C@H](OC(C)=O)[C@@H](COC(C)=O)O1,0.693,-1.44 (inactive),-3.24 (inactive),-0.216 (inactive),0.909 (inactive),-0.667 (inactive),-0.233 (inactive),-0.248 (inactive),-1.82,0.474,1.45 (inactive),0.641,0.247,-4.35 (inactive)
COC(=O)CC=C[C@@H](C)[C@@H](C=NOCC[C@@H]1C=C[C@H](OC(C)=O)[C@@H](COC(C)=O)O1)OC,-0.269,0.557 (inactive),-0.104 (inactive),0.558 (inactive),-0.242 (inactive),0.47 (inactive),0.157 (inactive),0.138 (inactive),-0.325,0.0506,-0.198 (inactive),0.239,1.13,-1.14 (inactive)
CCOC(=O)NN=C1C[C@@H](O)[C@@H](O)[C@@H]2[C@@H]3C(=O)N([C@@H](C)c4ccccc4)C(=O)[C@@H]3CC[C@@H]12,0.13,-0.608 (inactive),-0.371 (inactive),-0.0776 (inactive),-0.72 (inactive),-0.645 (inactive),-0.654 (inactive),-0.23 (inactive),-0.436,-0.202,-0.235 (inactive),0.519,0.156,-1.84 (inactive)
CC(C)CON=C1[C@H]2CCn3c(=O)n(Cc4cc5c(cc4Cl)OCO5)c(=O)n3[C@H]2[C@H](O)[C@@H]2O[C@H]12,-0.274,-0.761 (inactive),-0.302 (inactive),-2.76 (inactive),-1.4 (inactive),-0.471 (inactive),0.42 (inactive),-1.6 (inactive),-0.241,-0.0773,0.26 (inactive),0.368,-1.17,1.8 (inactive)
CCN1C(=O)[C@H]2[C@H]3[C@H](O)[C@H](O)CC(=O)[C@H]3CC[C@H]2C1=O,-0.195,-0.286 (inactive),-0.242 (inactive),-0.794 (inactive),-0.543 (inactive),-0.896 (inactive),-0.519 (inactive),-0.177 (inactive),-0.0216,-0.0476,0.809 (inactive),0.453,1.05,0.0412 (inactive)
CCOC(=O)[C@H](CC(C)C)NC(=O)CCC1CC(OC(=O)NCc2cccc3ccccc23)CC2(CCCC(COC(=O)NCCOC)O2)O1 (stereo not given in full),-0.0621,-2.14 (inactive),1.35 (inactive),-0.531 (inactive),0.226 (inactive),-1.73 (inactive),0.521 (inactive),-0.0291 (inactive),0.986,0.0589,-0.182 (inactive),0.446,-1.88,-3.68 (inactive)
CO[C@@H]1COC(=O)[C@H](CCSC)NC(=O)CC=C[C@@H](C)COC(=O)[C@H](C)NC(=O)CC=C[C@H]1C,0.356,-1.15 (inactive),0.457 (inactive),0.262 (inactive),-0.838 (inactive),-0.224 (inactive),0.916 (inactive),0.577 (inactive),0.693,-0.324,-0.665 (inactive),0.909,-0.131,-0.042 (inactive)
